# An excerpt weighted towards active compounds, which were near 2.4% of everything screened.
# PP1 counter = PP1-alpha phosphatase inhibitors, primary screen, counter-screen for PP5 inhibitor project, biochemical, fluorescence, OMFP substrate, single point | 0.9% of 320,000 active | AID 2235, 2010 | purified PP1alpha | inhibition, % at 6.7 µM;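 active = inhibition above the mean inhibition of all tested compounds plus 3 SD, computed separately for each screening campaign, cut at about 15% in these data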
# NadD inh = inhibitors of S. aureus NadD, primary screen, biochemical, colorimetric, uHTS; purified NadD enzyme, colorimetric absorbance read-out; inhibition, % at 20 µM; AID 602399, 2012; 0.78% of 360,000 active; Nicotinate-nucleotide adenylyltransferase NadD (Staphylococcus aureus N315); in the data active = inhibition above about 26%
# PP5 inh = PP5 phosphatase inhibitors, primary screen, biochemical, fluorescence; Serine/threonine-protein phosphatase 5 (Homo sapiens), P53041; purified PP5c, OMFP substrate fluorescence; inhibition, % at 6.7 µM; 0.18% of 320,000 active; AID 1987, 2009;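 active = inhibition above the campaign's mean inhibition across all tested compounds plus 3 SD, cut at about 9.5% in these data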;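 note: 0% = DMSO only and 100% = 100 µM cantharidin control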
# Rpn11 inh = Rpn11 (PSMD14) deubiquitinase inhibitors, primary screen, biochemical, fluorescence polarization, uHTS | human 26S proteasome, Ub4-pepOG fluorescence polarization; 20S core pre-blocked with epoxomicin | inhibition, % at 20 µM | 0.59% of 360,000 active;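 active = inhibition at 20 µM, scaled to each plate's controls, above about 33%, limit read from the data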
# PREPL inh = PREPL enzyme inhibitors, primary screen, biochemical, fluorescence polarization | Prolyl endopeptidase-like (Homo sapiens), Q4J6C6 | inhibition, % at 5.96 µM | 0.68% of 320,000 active | recombinant PREPL, fluorescence polarization activity-based probe; in the data active = inhibition above about 43%;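 note: 0% = enzyme with DMSO and 100% = wells lacking enzyme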
# Rpn11 inh conf = Rpn11 (PSMD14) deubiquitinase inhibitors, confirmation, biochemical, fluorescence polarization, single concentration; shares compounds with Rpn11 inh; purified human 26S proteasome, Ub4-pepOG fluorescence polarization; proteasome pretreated with epoxomicin; inhibition, % at 20 µM; 29% of 1,900 active; AID 602318, 2012
# MMP-2 counter = MMP-2 enzyme inhibition, confirmation, counter-screen for RPN11 inhibitor project, biochemical, fluorescence, single concentration | shares compounds with Rpn11 inh | recombinant MMP-2, FRET peptide cleavage fluorescence | inhibition, % at 20 µM | 4% of 1,900 active;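 note: human MMP-2 activated beforehand with APMA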
# Target sequence (P08253 whole entry, looked up): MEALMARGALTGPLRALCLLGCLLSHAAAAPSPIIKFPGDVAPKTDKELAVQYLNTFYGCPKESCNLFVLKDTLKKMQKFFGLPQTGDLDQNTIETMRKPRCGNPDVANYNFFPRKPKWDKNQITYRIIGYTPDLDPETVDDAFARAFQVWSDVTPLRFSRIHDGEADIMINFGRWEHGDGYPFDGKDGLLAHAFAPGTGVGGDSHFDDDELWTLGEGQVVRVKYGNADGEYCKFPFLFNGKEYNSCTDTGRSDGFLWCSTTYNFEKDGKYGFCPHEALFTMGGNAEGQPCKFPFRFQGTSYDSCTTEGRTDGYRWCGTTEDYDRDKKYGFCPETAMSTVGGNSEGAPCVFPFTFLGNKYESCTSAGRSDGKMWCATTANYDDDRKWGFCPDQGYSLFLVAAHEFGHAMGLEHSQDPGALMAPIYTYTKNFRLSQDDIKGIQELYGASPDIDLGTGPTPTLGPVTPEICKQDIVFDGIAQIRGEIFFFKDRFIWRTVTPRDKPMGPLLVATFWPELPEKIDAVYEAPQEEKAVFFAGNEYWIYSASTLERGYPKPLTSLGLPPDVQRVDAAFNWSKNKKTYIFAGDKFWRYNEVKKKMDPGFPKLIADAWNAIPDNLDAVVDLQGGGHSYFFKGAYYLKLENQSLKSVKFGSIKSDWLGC
# Thrombin FP = bovine thrombin protease inhibition, confirmation, counter-screen for Rpn11 inhibitor project, biochemical, fluorescence polarization, single concentration | shares compounds with Rpn11 inh | bovine thrombin cleavage of Ub4-pepOG | inhibition, % at 20 µM | 13% of 1,900 active | AID 602333, 2012;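 active = mean inhibition at least 40% at 20 µM, or signal 3 deviations below plate average, so some actives read negative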;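 note: plate controls were thrombin with DMSO for no effect and buffer wells lacking thrombin for full effect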
# Starred values were filed as active, the others as inactive; · = not tested or not shown; + = active, no number. Cut-off read from the data, not from the text of the source, unless noted: active = inhibition above about 40%; inactive = the rest.
SMILES,PP1 counter,NadD inh,PP5 inh,Rpn11 inh,PREPL inh,Rpn11 inh conf,MMP-2 counter,Thrombin FP
O=C1c2ccc(Cl)cc2S(=O)(=O)c2cccc(C(=O)N3CCN(c4ncc(Br)cn4)CC3)c21,9,12,2,0,10,·,·,·
CCc1ccc(-c2nnn(CC(=O)N(C3CCCC3)C3CCS(=O)(=O)C3)n2)cc1 (stereo not drawn),-3,1,1,-3,8,·,·,·
CCOC(=O)CCC1(C(=O)OC)C(=O)CCCCCC=C1C(=O)OC (stereo not drawn),·,0,·,-3,·,·,·,·
COc1ccc(CC(=O)Nc2ccc(-c3nc4cc(C)ccc4o3)c(O)c2)cc1OC,16*,19,2,66*,8,9,-23,7
O=C(Cn1nnc(-c2ccc(Cl)cc2)n1)NCc1ccco1,1,-5,0,-15,10,·,·,·
CCCNC(=O)C1(C)CCN(C(=O)/C=C/c2ccccc2)C1 (stereo not drawn),·,3,·,-8,·,·,·,·
Cc1ccc2[nH]c(=O)c(CN(Cc3ccc4c(c3)OCO4)Cc3nnnn3Cc3ccco3)cc2c1,10,16,3,4,-2,·,·,·
COc1ccc(O)c(/C=N/NC(=O)c2c(C)nnn2-c2nonc2N)c1,3,1,0,171*,-1,184*,21,26
O=C(N/N=C/c1ccc2c(c1)OCO2)c1cc(-c2ccccc2Cl)nc2ccccc12,3,-2,4,-2,15,·,·,·
Cn1c(=O)[nH]c(=O)c2cc(C(=O)c3cc(F)ccc3O)cnc21,-5,-4,0,68*,4,18,-22,25
COc1ccc(/C=N\NS(=O)(=O)c2ccc(Cl)cc2)cc1COc1ccccc1[N+](=O)[O-],-1,25,2,0,-3,·,·,·
CCN1C(=O)C(=O)N(CC(=O)NC(C)CCc2ccccc2)C1=O (stereo not drawn),-4,2,-2,2,-1,·,·,·
Cc1ccc(C)c(NC(=O)CN(C)C(=O)c2ccc3[nH]c4c(c3c2)CC(C)CC4)c1 (stereo not drawn),-2,10,7,5,21,·,·,·
COc1ccc(CCNC(=O)CS(=O)Cc2nc(-c3cccs3)oc2C)cc1OC (stereo not drawn),2,2,-2,120*,4,12,-6,13
CCN1C(=O)CS/C1=C(\C#N)S(=O)(=O)c1ccccc1,-2,6,0,42*,-30,34,16,23
Cc1ccc(CCNC(=O)c2coc3nc4ccccc4nc23)cc1,1,3,0,41*,-5,30,-30,-33
Cc1cc(/C=C2\SC(=S)NC2=O)c(C)[nH]1,0,3,1,84*,7,45*,17,38
CC(C)c1ccc(N(CC(=O)N2CCN(Cc3ccccc3)CC2)S(C)(=O)=O)cc1,2,1,0,1,9,·,·,·
Nc1ccc2c(c1)C(=NO)c1cc([N+](=O)[O-])ccc1-2,·,3,·,44*,·,12,-3,7
O=C(CCn1c(=S)[nH]c2ccccc2c1=O)Nc1cccc(Cl)c1,-3,-8,-2,-6,-2,·,·,·
COc1cc(-c2nc3cccc(C)n3c2NCC2CCCO2)ccc1O (stereo not drawn),1,-2,4,42*,-7,1,-30,+
O=C(Cn1cnc2c(nnn2-c2ccccc2)c1=O)NCc1ccc(F)cc1,1,-7,4,73*,-12,61*,46*,-8
CCCCCCn1c(SCC(=O)NC2CCS(=O)(=O)C2)nc2ccccc2c1=O (stereo not drawn),·,2,·,-2,·,·,·,·
CCCCC(CC)CNC(=O)c1ncn[nH]1 (stereo not drawn),-3,2,1,1,4,·,·,·
COc1ccc(S(=O)(=O)N2CC(O)CC2C(=O)OCc2nc3sc(C)c(C)c3c(=O)[nH]2)cc1 (stereo not drawn),1,5,0,47*,13,22,-17,10
SMILES,PP1 counter,NadD inh,PP5 inh,Rpn11 inh,PREPL inh,Rpn11 inh conf,MMP-2 counter,Thrombin FP
Clc1cccc(-c2nc3ccc(Br)cn3c2Cc2ccccc2)c1,·,8,·,50*,·,35,11,8
c1ccc(OCCn2c(-c3ccco3)nc3ccccc32)cc1,3,15,2,49*,2,-5,-13,-14
C[C@H](NC(=O)[C@@H]1CCCN1C(=O)[C@@H]1CCCN1C(=O)c1cccc(Cl)c1)c1ccccc1,·,-3,·,·,·,·,·,·
CCN(CC)S(=O)(=O)c1ccc(C(=O)Nc2nnc(CSC)o2)cc1,8,-4,0,-7,6,·,·,·
CN(C)S(=O)(=O)c1cccc(N2C(=O)CC3(CCCCC3)CC2=O)c1,-4,2,1,-4,-6,·,·,·
CC1(C)CC(=O)c2sc(NC(=O)c3ccco3)nc2C1,-4,-3,0,-10,8,·,·,·
O=C(c1cccc(C(=O)N2CCN(c3ccccc3F)CC2)c1)N1CCN(c2ccccc2F)CC1,-4,-16,3,-4,29,·,·,·
CCCNC(=O)Cn1cnc2sc(C(=O)Nc3cc(OC)c(OC)c(OC)c3)c(C)c2c1=O,1,-5,3,4,8,·,·,·
Cc1ccc(-c2ccc(/C=C/C(=O)c3ccccc3)o2)cc1,3,6,-1,76*,10,28,-15,-2
NC1=NC[C@@H](CC2CCCCC2)N1CCc1cc(C(F)(F)F)cc(C(F)(F)F)c1,·,9,·,72*,35,9,-6,-22
O=C(Nc1ccc(Cl)cc1)N1CCN(c2ccccc2)CC1,1,-7,2,-1,15,·,·,·
O=C(NCCN1CCCCCC1)c1ccc(CS(=O)(=O)c2ccc(Br)cc2)o1,-4,29,-2,53*,20,32,14,13
